The sample as a whole holds a higher share of hits than the screen did.
TTR transcr act: TTR transcription activators in neuroblastoma reporter cells, primary screen, cell-based, luminescence, SH-SY5Y, TTR promoter Gaussia luciferase; 100% = recombinant luciferase protein wells; activation, % at 16.7 µM; AID 1117267, 2014; 92,000 tested, 1.3% active;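 active = activation above the mean of all tested compounds plus 3 SD, cut at about 9.5% in these data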;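 note: cells exposed to compounds for one day before reading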
TTR inh HuH7: TTR promoter reporter inhibitors in hepatoma cells, counter-screen for TTR transcription activator project, cell-based, luminescence, HuH7 hepatoma; shares compounds with TTR transcr act; HuH7 TTR promoter-Gaussia luciferase reporter; inhibition, % at 16.7 µM; 1,100 tested, 4% active;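 active = average inhibition above the solvent-only control wells' mean plus 3 SD, cut at about 15% in these data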;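 note: inhibitors lower well luminescence so higher value means more inhibition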
TTR act confirm: TTR transcription activators, retest, confirmation, cell-based, luminescence, SH-SY5Y, triplicate; shares compounds with TTR transcr act; SHSY5Y TTR promoter Gaussia luciferase; 100% = purified Lucia enzyme wells, no cells; activation, % at 16.7 µM; 1,100 tested, under 10 active;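 active = mean activation above a set limit taken from the earlier primary screen, cut at about 11% in these data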
Of the large screens only hits and unclear results are named; the others gave an inactive call (follow-up assays come after a bar, where shown).

CCOc1ccccc1/C=C/c1cc(C(=O)O)c2ccccc2n1	TTR transcr act 35.4 | TTR inh HuH7 inactive | TTR act confirm inactive
COc1ccc(Cl)cc1NC(=O)c1cc(C2CC2)on1	none
O=C(Nc1ccc(N2C(=O)[C@@H]3[C@H](C2=O)[C@@H]2C=C[C@H]3C2)c(Cl)c1)c1ccccn1	none
Cc1cc(C)nc(Nc2n[nH]c(-c3ccccc3Cl)n2)n1	none
O=C1[C@H]2[C@@H](c3ccc(Cl)cc3)N3C(=O)N(c4cccc(Cl)c4)C(=O)[C@@]3(Cc3ccccc3)[C@H]2C(=O)N1C1CCCCC1	TTR transcr act 15.7 | TTR inh HuH7 inactive | TTR act confirm inactive
O=C(NCCc1nc2ccccc2[nH]1)/C(=C/c1ccco1)NC(=O)c1ccc(Br)cc1	none
C1CCCN(CCCCN2CCCCCC2)CC1	TTR transcr act 10 | TTR inh HuH7 inactive | TTR act confirm inactive
CC1CN(c2ccc(Oc3ccccc3)cc2)c2nc3c(c(=O)n(CC(N)=O)c(=O)n3C)n2C1 (stereo unspecified)	none
Cc1ccc(Cl)cc1NC(=O)C(NS(=O)(=O)c1cccs1)c1ccccc1 (stereo unspecified)	none
CCn1cnc2c1c(=O)n(CC(=O)O)c(=O)n2Cc1ccccc1	none
CCOC(=O)[C@@H]1[C@H]2COc3ccc(Br)cc3[C@@H]2N2C(=O)N(c3ccc(Br)cc3)C(=O)[C@@]12C	none
O=C(N/C(=C/c1cccnc1)C(=O)N1CCOCC1)c1ccccc1Cl	none
CCOc1ccc(NC(=O)N2CCC(n3nnc4ccccc43)CC2)cc1	none
COC(C(=O)Nc1ccccc1F)c1ccccc1 (stereo unspecified)	TTR transcr act 14.6 | TTR inh HuH7 inactive | TTR act confirm inactive
CC(CCc1ccccc1)NC(=O)Cc1ccc(Br)cc1 (stereo unspecified)	none
COCCCNC(=O)c1cccc(OC)c1OC	none
CC(C)CCNC(=O)COc1ccc2c3c(c(=O)oc2c1)CCC3	none
CCOC(=O)c1ccc(N2Cc3ccccc3C2=NC(=O)c2cccc([N+](=O)[O-])c2)cc1	none
CCc1ccc(OC(=O)/C=C/c2ccco2)cc1	none
O=S(=O)(N/N=C/c1cccc(OC2CSC2)c1)c1ccccc1	none
COc1ccc(CCNC(=O)c2cnn(-c3ccccc3)c2N)cc1OC	none
CC(C(=O)Nc1ccc(S(=O)(=O)N2CCCC2)cc1)N(C)CC(=O)Nc1cccc(F)c1 (stereo unspecified)	none
CN(C)NC(=O)c1cccc(Cl)c1	none
CCn1c(CCNC(=O)c2cccs2)nnc1SCC(=O)Nc1cccc(Cl)c1	none
Cn1c(=O)c2[nH]c(CCCc3nc4ccccc4[nH]3)nc2n(C)c1=O	none
COc1ccc(CNC(=O)CN(Cc2ccc(Cl)cc2)S(=O)(=O)c2ccccc2)cc1	none
CC(C)(C)S(=O)N1Cc2ccc(CO)cc2[C@H]1CCO (stereo partly specified)	none
CCCSc1nnc(Sc2nnnn2-c2ccccc2)s1	none
CC(C(=O)Nc1ccc(C#N)cc1)N(C)CC(=O)Nc1cccc(F)c1 (stereo unspecified)	TTR transcr act 9.9 | TTR inh HuH7 inactive | TTR act confirm inactive
CC(CNCCCn1cnc2c(OCc3ccccc3)ncnc21)c1ccccc1 (stereo unspecified)	none
O=C(/C(=N\Nc1ccccc1)Sc1nnnn1-c1ccccc1)c1ccccc1	none
O=S(=O)(NC1CCCCC1)c1ccc(S(=O)(=O)N2CCN3CCCC3C2)cc1 (stereo unspecified)	none
COc1cc(CN2CCCC(CO)(Cc3ccccc3)C2)ccc1O (stereo unspecified)	none
COC(=O)c1cc(NC(=O)c2c(C)noc2C)ccc1N1CCOCC1	none
O=C1OCc2ccc(NC(=O)c3c(F)cccc3Cl)cc21	none
Cc1c(C(=O)Nc2c3c(nn2C(C)(C)C)CS(=O)(=O)C3)cccc1[N+](=O)[O-]	none
Cn1cnnc1SCC(=O)Nc1ccc(F)cc1F	none
Cc1oc(=O)c(NC(=O)c2ccccc2)cc1C(C)O (stereo unspecified)	none
CN1C(=O)C(c2cn(C)c3ccccc23)(c2cn(C)c3ccccc23)c2cc(Br)ccc21	none
Cc1ccc(/C=N/NC(=O)c2n[nH]c3c2CCCC3)cc1	none
CC(=O)C1CCC2C3CCC4=CC(=O)C=CC4(C)C3CCC12C (stereo unspecified)	none
CCOC(=O)C1=C(C)NC(=S)NC1c1ccc(OC(=O)c2ccco2)cc1 (stereo unspecified)	none
O=C(CN1CCC(C(=O)c2ccc(Cl)cc2)CC1)Nc1ccc2c(c1)OCCO2	none
COc1ccc(C2/C=C\CN(S(=O)(=O)c3ccc(C)cc3)CC(=O)N2Cc2ccc(F)cc2)cc1 (stereo unspecified)	TTR transcr act 16
Cn1cnnc1SCc1ccccc1	TTR transcr act 18 | TTR inh HuH7 inactive | TTR act confirm inactive
CC(C)(C)NC(=O)CCCSc1nc2ccccc2s1	none
S=c1[nH]nc(-c2ccccc2)n1Cc1ccccc1	none
CCCCCNC(=O)c1cc(S(=O)(=O)N2CCCCC2)ccc1F	TTR transcr act 11 | TTR inh HuH7 inactive | TTR act confirm inactive
O=C(OCCNC(=O)c1cc2ccccc2oc1=O)c1cccnc1	TTR transcr act 12
Cc1cccc(NS(=O)(=O)c2ccc3c(c2)NC(=O)CC(=O)N3)c1	TTR transcr act 13 | TTR inh HuH7 inactive | TTR act confirm inactive
CC1(C)CC(NC2C3CC4CC(C3)CC2C4)CC(C)(C)N1 (stereo unspecified)	none
Cc1[nH]ncc1Nc1ccccc1C(C)C	none
Clc1cc2nc3ccccn3c2cc1Cl	TTR transcr act 13 | TTR inh HuH7 inactive | TTR act confirm inactive
Fc1ccc(Nc2nc(N3CCOCC3)nc(N3CCOCC3)n2)cc1Cl	none
CCOC(=O)c1ccc(N=NN(C)C)cc1	none
O=[N+]([O-])c1cccc(-c2cnc3ccccc3n2)c1	none
CCC(C)NCCCCOc1cc(C)cc(C(C)C)c1 (stereo unspecified)	none
O=C(/C=C/[C@H]1O[C@@H](n2cnc3c(NC(=O)c4ccccc4)ncnc32)[C@H](O)[C@@H]1O)NCCc1c[nH]c2ccccc12	none
Cc1ccc(S(=O)(=O)NCC2Cc3ccccc3N2S(=O)(=O)c2ccc(C)cc2)cc1 (stereo unspecified)	none
Cc1cccc(C)c1NC(=O)CN(C)C(=O)c1cc(S(=O)(=O)N(C)C)ccc1N1CCCC1	none
O=C(COc1ccccc1)NNc1nc2c(F)cccc2s1	none
Cc1ccc(S(=O)(=O)N(C)C)cc1NC(=O)c1cccs1	none
Cc1ccccc1CN1C(=O)C(O)(CC(=O)c2ccncc2)c2ccccc21 (stereo unspecified)	none
Cc1ccc(NC(=O)C(=O)N2CCCC2)cc1Cl	none
N/C(=N\O)c1cccc(CS(=O)(=O)c2ccccn2)c1	TTR transcr act 10.0 | TTR inh HuH7 inactive | TTR act confirm inactive
CC(=O)C1CCC2C3CCC4CC(=O)CCC4(C)C3C(O)CC12C (stereo unspecified)	TTR transcr act 10 | TTR inh HuH7 inactive | TTR act confirm inactive
C=CC[C@@H](CC(=O)N[C@H](CO)Cc1ccccc1)C(=O)N[C@H](COC(=O)[C@@H](CC=C)Cc1ccc(F)cc1)Cc1c[nH]c2ccccc12	none
Fc1ccc(CSc2ncnc3scc(-c4ccccc4)c23)cc1	none
COc1ccc2cc(C(C)=O)c(=O)oc2c1	none
COc1ccc(C(c2nnnn2Cc2cccs2)N2CCC(C(N)=O)CC2)c(OC)c1 (stereo unspecified)	none
COc1cccc(CC2(CO)CCCN(Cc3cn[nH]c3-c3ccccc3)C2)c1 (stereo unspecified)	TTR transcr act 10 | TTR inh HuH7 inactive | TTR act confirm inactive
O=C(NC(=S)NC1CCSC1=O)c1cccs1 (stereo unspecified)	none
